{"source": "PubChem BioAssay (NCATS)", "note": "Inconclusive results are not listed. Unmarked numbers belong to inactive results. Calls of active or inactive are those of the source. The call rests on the fitted dose curve; in most records, active means well fitted cell-killing curve with a large enough effect; inconclusive means small, poorly fitted or top-dose-only effect, or effect the other way; inactive means no such curve, though single readings can be large or run the other way. Potency means the concentration at half of the fitted maximal effect.", "data": [{"test": "Quantitative High-Throughput drug screen in 47 multiple myeloma cell lines against the NCATS MIPE library collection: KMS28PE_JCRB cell viability assay (AID 1918983); further: nearly all actives have a fitted effect of over 35% in size", "details": "KMS28PE multiple myeloma viability, CellTiter-Glo ATP, 48 h; series mostly up to 45.8 µM; viability, % of DMSO control: at the top concentration", "method_in_brief": "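500 cells/well; MIPE 4.0 drugs pin-transferred; 48 h, 37C, 5% CO2. CellTiter-Glo, 5 min RT, luminescence. Controls: DMSO 100%, media 0%.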", "values": [{"compound": "Cc1cn(-c2cc(NC(=O)c3ccc(C)c(Nc4nccc(-c5cccnc5)n4)c3)cc(C(F)(F)F)c2)cn1", "Potency": "20.9 µM (active)"}, {"compound": "CCCCCCCCCC(=O)N[C@@H](Cc1c[nH]c2ccccc12)C(=O)N[C@H](CC(N)=O)C(=O)N[C@@H](CC(=O)O)C(=O)N[C@@H]1C(=O)NCC(=O)N[C@@H](CCCN)C(=O)N[C@@H](CC(=O)O)C(=O)N[C@H](C)C(=O)N[C@@H](CC(=O)O)C(=O)NCC(=O)N[C@H](CO)C(=O)N[C@@H]([C@@H](C)CC(=O)O)C(=O)N[C@@H](CC(=O)c2ccccc2N)C(=O)O[C@@H]1C", "viability, % of DMSO control": "122%"}, {"compound": "COc1ccc(OC)c(-c2nnc3ccc(-c4ccc(OC)c(O[C@@H]5CCOC5)c4)nn23)c1", "Potency": "14.8 µM (active)"}, {"compound": "CNC(=O)c1ccc(-c2cnc3ncc(Cc4ccc5ncccc5c4)n3n2)cc1F", "viability, % of DMSO control": "152%"}, {"compound": "Cc1nc2ccc(CN(C)c3ccc(C(=O)N[C@@H](CCC(=O)O)C(=O)O)s3)cc2c(=O)[nH]1", "viability, % of DMSO control": "128%"}, {"compound": "C[C@@H]1CN(CC(=O)Nc2ccc3c(c2)Cc2cccc(-c4cc(=O)cc(N5CCOCC5)o4)c2S3)C[C@H](C)O1", "Potency": "9.35 µM (active)"}, {"compound": "CC(=O)c1c(C)c2cnc(Nc3ccc(N4CCNCC4)cn3)nc2n(C2CCCC2)c1=O", "Potency": "18.7 µM (active)"}, {"compound": "COc1cc(C)c(Sc2cnc(NC(=O)c3ccc(CNC(C)C(C)C)cc3)s2)cc1C(=O)N1CCN(C(C)=O)CC1", "note": "(stereo not given)", "Potency": "14.8 µM (active)"}, {"compound": "COC(=O)C1=C(C)NC(C)=C(C(=O)OCCN2CCN(C(c3ccccc3)c3ccccc3)CC2)C1c1cccc([N+](=O)[O-])c1", "note": "(stereo not given)", "viability, % of DMSO control": "130%"}, {"compound": "COc1cc2c(cc1-c1c(C)noc1C)ncc1[nH]c(=O)n([C@H](C)c3ccccn3)c12", "Potency": "0.662 µM (active)"}, {"compound": "CC(=O)OCCN1C(=O)c2c(C)nc3ccc(S(=O)(=O)N4CCOCC4)cc3c2C1=O", "viability, % of DMSO control": "132%"}, {"compound": "C1Cc2[nH]nc(-c3nn[nH]n3)c2C1", "viability, % of DMSO control": "114%"}, {"compound": "CC(=O)Nc1nc(C)c(-c2ccc(Cl)c(S(=O)(=O)NCCO)c2)s1", "Potency": "16.6 µM (active)"}, {"compound": "Nc1ccc(C(=O)c2cc3c(ccc4ccccc43)[nH]2)cc1", "Potency": "9.35 µM (active)"}, {"compound": "Nc1nc(NCCNc2ncc(-n3ccnc3)c(-c3ccc(Cl)cc3Cl)n2)ccc1[N+](=O)[O-]", "Potency": "23.5 µM (active)"}, {"compound": "Nc1ncnc2c1c(-c1cnc3[nH]ccc3c1)nn2C1CCCC1", "Potency": "1.87 µM (active)"}, {"compound": "CNc1nccc(-c2cccnc2Oc2cc(C(=O)Nc3cccc(C(F)(F)F)c3)ccc2C)n1", "Potency": "20.9 µM (active)"}, {"compound": "COc1cc(=C2C=c3ccccc3=N2)[nH]c1=Cc1[nH]c(C)cc1C", "Potency": "1.66 µM (active)"}, {"compound": "Nc1ccn([C@@H]2CS[C@H](CO)O2)c(=O)n1", "viability, % of DMSO control": "121% [at 92.2 µM]"}, {"compound": "O=C(O)Cn1nnc(-c2cc(N3CCC(Oc4cc(F)ccc4Br)CC3)no2)n1", "viability, % of DMSO control": "132%"}, {"compound": "Cn1cc(-c2[nH]c3cc(NC(=O)[C@H](N)C4CCCCC4)cc4c3c2C=NNC4=O)cn1", "Potency": "1.48 µM (active)"}, {"compound": "C[C@@]12O[C@@H](C[C@]1(O)CO)n1c3ccccc3c3c4c(c5c6ccccc6n2c5c31)CNC4=O", "Potency": "2.09 µM (active)"}, {"compound": "CN1CCN(c2cc(C(=O)Nc3ccc4c(c3)-c3c(c(C(N)=O)nn3-c3ccc(F)cc3)CC4)c(Cl)cn2)CC1", "Potency": "23.5 µM (active)"}, {"compound": "CCCCc1nc2cc(C=CC(=O)NO)ccc2n1CCN(CC)CC", "Potency": "0.526 µM (active)"}, {"compound": "Cn1c(CNc2ccc(C(=N)N)cc2)nc2cc(C(=O)N(CCC(=O)O)c3ccccn3)ccc21", "viability, % of DMSO control": "121% [at 23.2 µM]"}, {"compound": "O=C1CCC[C@@H]2[C@H]3CCC[N+]4([O-])CCC[C@@H](CN12)[C@@H]34", "note": "(stereo not given in full)", "viability, % of DMSO control": "115%"}, {"compound": "CC(C)c1ccc(Cn2ccc3c4c(N)nc(NC5CC5)nc4ccc32)cc1", "Potency": "9.35 µM (active)"}, {"compound": "N#Cc1c(O)c2c(-c3ccc(-c4ccccc4O)cc3)csc2[nH]c1=O", "Potency": "13.2 µM (active)"}, {"compound": "O=C(C=Cc1cccnc1)NCCCCC1CCN(C(=O)c2ccccc2)CC1", "Potency": "0.132 µM (active)"}, {"compound": "CC=CC1=C(C(=O)O)N2C(=O)[C@H](NC(=O)[C@H](N)c3ccc(O)cc3)[C@@H]2SC1", "viability, % of DMSO control": "146%"}, {"compound": "Cc1c(C)n(Cc2ccc(-c3ccccc3C(=O)O)cc2)c2ccc(C(=O)N[C@@H](C)c3ccc([N+](=O)[O-])cc3)cc12", "viability, % of DMSO control": "134%"}, {"compound": "O=C(O)c1ccc2c(c1)nc(Nc1cccc(Cl)c1)c1ccncc12", "Potency": "13.2 µM (active)"}, {"compound": "Cc1ccc2nc(NC(=O)CSc3nc4c(c(=O)n3-c3ccccc3)SCC4)sc2c1", "Potency": "23.5 µM (active)"}, {"compound": "CC1=C(CO)C(=O)O[C@@H]([C@@H](C)[C@H]2CC[C@H]3[C@@H]4C[C@H]5O[C@]56[C@@H](O)C=CC(=O)[C@]6(C)[C@@H]4CC[C@]23C)C1", "Potency": "0.264 µM (active)"}, {"compound": "Cc1cc(Nc2nc(N[C@@H](C)c3ccc(F)cc3)c(C#N)cc2F)n[nH]1", "Potency": "0.935 µM (active)"}]}]}
